Source: PubChem
D1 potentiator: potentiators of human D1 dopamine receptor; 0.036% of 360,000 active; AID 504651; potentiation, % at 10 µM; P21728; HEK293 TREx D1 cells, calcium flux, dopamine EC20 potentiation; in the data active = potentiation above about 30%; also: 0% is about no effect
TRHR PAM: allosterically enhances the human TRH receptor | P34981 | TRHR cells, fluo-8 calcium fluorescence, EC20 TRH enhancement | enhancement, % at 2 µM | 0.66% of 360,000 active | AID 493056; in the data active = enhancement above about 30%; also: 0% is about no effect
Target sequence (P34981 whole entry, looked up): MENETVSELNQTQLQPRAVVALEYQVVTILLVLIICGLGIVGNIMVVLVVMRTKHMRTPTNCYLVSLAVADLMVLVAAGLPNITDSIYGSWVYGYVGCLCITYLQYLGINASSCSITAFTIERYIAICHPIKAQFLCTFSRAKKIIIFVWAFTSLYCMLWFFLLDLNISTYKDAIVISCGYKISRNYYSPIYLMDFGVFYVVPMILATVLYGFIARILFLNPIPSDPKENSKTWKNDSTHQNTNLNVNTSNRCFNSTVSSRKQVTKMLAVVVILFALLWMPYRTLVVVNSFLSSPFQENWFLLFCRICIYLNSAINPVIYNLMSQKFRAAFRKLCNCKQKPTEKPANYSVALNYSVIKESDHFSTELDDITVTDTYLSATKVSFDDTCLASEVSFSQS
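Enhancer read-out: after compound pinning and an initial kinetic agonist-mode read, an EC20 of TRH (10 nM final) was injected and fluo-8 calcium signal (Ex 480/Em 530) followed at 1 s/cycle for 100 cycles in TRHR-expressing cells.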
D1 antagonist: antagonists of human D1 dopamine receptor. P21728. HEK293 TREx D1 cells, calcium flux, dopamine EC80; hits give low values. activity change, negative = inhibition, % at 10 µM. 3.2% of 360,000 active. AID 504652; in the data active = activity change below about -30%; also: % is scaled to controls: 0 for no effect and ±100 for the full control effect
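Compound effects on dopamine-evoked calcium signalling were measured in tetracycline-induced HEK293 Trex D1 cells. Dopamine at EC80 followed a 180 s compound pre-read, and fluorescence was tracked kinetically for 180 s more.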
TRHR agonist: agonists of human TRH receptor | P34981 | TRHR cells, calcium flux fluo-8, FDSS agonist mode | activation, % at 2 µM | 0.18% of 360,000 active; also: 0% is about no effect
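In this calcium-flux screen, cells bearing human TRHR are dye-loaded with fluo-8, baselined for 10 cycles, then exposed to library compounds; positive kinetic calcium responses during the agonist phase mark hits, with TRH as control.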
D1 ag: human D1 receptor agonism | P21728 | HEK293 T-REx D1 cells, calcium flux, agonist mode | activation, % at 2 µM | 1% of 360,000 active | AID 504660; also: 0% is about no effect
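Inducible HEK293 T-REx D1 cells, force-coupled to calcium signalling, were plated at 4000 cells/well with tetracycline and held overnight at 30 C. After no-wash calcium dye loading, compound-evoked calcium rise over 180 s flagged agonists.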
An asterisk follows results filed as active; . = no result given. Sampled rows, rich in hits. Any-hit rate of the full collection: about 4.7%. Rule as the data show it, unless noted: active = activation above about 30%; inactive = the rest.

SMILES | D1 potentiator | TRHR PAM | D1 antagonist | TRHR agonist | D1 ag
CCOC(=O)C1=C(C)Nc2ncnn2C1c1cc(Br)ccc1F (stereo unspecified) | 3 | -1 | -33* | -1 | -1
COc1ccc(CCN(C)CC(O)COc2c(C)ccc(C)c2C)cc1OC (stereo unspecified) | -7 | -17 | -16 | -3 | 34*
NS(=O)(=O)OCCCc1ccccc1 | -3 | 1 | -37* | 0 | 1
COc1ccccc1OCCn1cc(C(=O)c2ccco2)c2ccccc21 | -5 | -2 | -7 | 1 | 24
O=C(NCc1ccccc1)c1cnc(N2CCCCC2)c2ccccc12 | -3 | -6 | 4 | -1 | 0
COc1ccc(F)cc1NC(=O)C1CCN(c2nc(-c3ccc(OC)c(OC)c3)no2)CC1 | -1 | -5 | -26 | 0 | 5
COc1ccc([C@H]2CC(=O)C=C(c3ccccc3)C2)cc1 | -1 | 6 | -11 | 1 | 4
CC(c1ccccc1)N1C(=O)C2C3C=CC(C4CC34)C2C1=O (stereo unspecified) | -2 | -1 | -10 | 0 | 2
Oc1cccc(Nc2cc(-c3ccccc3)ncn2)c1 | -2 | 2 | 0 | 1 | 0
O=C(Cn1ncn2c(cc3sccc32)c1=O)NCCc1ccccc1 | 0 | -2 | 8 | 0 | -1
COc1ccc(NC(=O)CNC(=O)c2ccco2)cc1 | -4 | -3 | -1 | 1 | 5
Cc1ccc(C)c(N2CCN(C(=S)Nc3ccc4nc(N5CCN(C)CC5)cc(C)c4c3)CC2)c1 | -13 | 5 | -61* | 0 | 18
CC(C)c1ccc(NC(=O)C2CCN(C(=O)c3ccc(F)cc3)CC2)cc1 | -2 | -1 | 2 | 0 | 9
CCS(=O)(=O)c1ccc(-c2csc(-c3ccc(Cl)cc3)n2)c(Cl)c1Cl | -5 | 17 | -33* | 1 | 2
Cc1cc([N+](=O)[O-])nn1CC(=O)Nc1cccc2nonc12 | -3 | -1 | -7 | 0 | 1
COc1ccccc1CNC(=O)c1cnc2sccn2c1=O | -12 | -5 | -40* | 1 | 3
OC(CNCCC(c1ccccc1)c1ccccc1)COc1ccccc1 (stereo unspecified) | -6 | 7 | -61* | 1 | 11
N/C(=N\OC(=O)c1cccc(Cl)c1)c1ccccn1 | -9 | 4 | -38* | 0 | 0
Cc1ccc(C)c(OCC(O)CN2CCC(Cc3ccccc3)CC2)c1 (stereo unspecified) | -18 | -4 | -78* | 2 | 47*
CC(C)CNS(=O)(=O)c1ccc(OCC(=O)NCC2CCCO2)c(Cl)c1 (stereo unspecified) | -2 | -1 | -36* | 0 | 2
COc1cc(Cl)c(NC(=O)c2cc(CN3CCCC3)on2)c(OC)c1 | -2 | -2 | -24 | 0 | -2
O=C(C1CC(=O)N(C2CCCC2)C1)N1CCC(Cc2ccccc2)CC1 (stereo unspecified) | -14 | 8 | -38* | -1 | 7
CC(=O)c1cccc(NC(=S)N2CCC(Cc3ccccc3)CC2)c1 | -6 | -4 | . | 0 | 1
CCC1CCc2nc3sc(C(=O)Nc4ccc(C)cc4)c(N)c3cc2C1 (stereo unspecified) | -2 | -3 | -19 | 0 | 1
CC(NC(=O)c1cc(-c2cccnc2)nc2ccc(Br)cc12)C1CCCO1 (stereo unspecified) | 2 | 8 | -34* | 0 | 0
SMILES | D1 potentiator | TRHR PAM | D1 antagonist | TRHR agonist | D1 ag
COc1ccccc1CNC(=O)c1cc(C)nn1-c1ccccc1 | 0 | -5 | -1 | 0 | 1
CCNC(=S)Nc1cccc(NC(=O)c2ccccc2O)c1 | -3 | -9 | -36* | 0 | 1
Cc1nnc(NC(=O)C2CC(=O)N(c3ccc4c(c3)OCCO4)C2)s1 (stereo unspecified) | -7 | 35* | 1 | 0 | 2
CC(OC(=O)C(C)N1C(=O)C2C3C=CC(C4CC34)C2C1=O)C(=O)c1ccccc1 (stereo unspecified) | 2 | 15 | -38* | 1 | 10
COC(=O)c1ccc(CSCc2ccc(C#N)cc2)cc1 | -12 | -11 | -35* | -1 | 8
CCOc1ccc(-n2c(=O)c3c(C)c(C)sc3n(Cc3ccccc3C)c2=O)cc1 | 5 | -5 | -73* | 1 | -1
COc1ccc(-c2cc3nc(-c4ccc(C)cc4)cc(C(F)(F)F)n3n2)cc1 | -1 | 4 | -17 | -1 | 2
CCCCNC(=O)Cn1cnc2ccc(S(=O)(=O)N3CCC(C)CC3)cc2c1=O | -1 | -5 | 0 | 0 | 4
CCCn1cc(S(=O)(=O)c2ccccc2)c(=O)c2cc(F)c(N3CCCCCC3)cc21 | 1 | 14 | 9 | -1 | 3
COCCCNC(=O)C1CCN(c2nc3ccc(C)cc3[nH]2)CC1 | -2 | -2 | -55* | 0 | 2
O=C(CSc1ccccc1)N1CCN(c2ccccc2)CC1 | -5 | -1 | -34* | 2 | -1
COc1cccc(CNCc2cc(OC)cc(OC)c2)c1 | -8 | 4 | -12 | 0 | 10
Cc1nn(S(=O)(=O)c2cccs2)c(C)c1Sc1ccc([N+](=O)[O-])cc1 | 5 | -9 | -5 | 0 | 0
CCCn1c(NC(=O)C2CCN(C(=O)c3ccccc3C)CC2)nc2ccccc21 | -5 | -4 | 0 | 0 | 1
Oc1ccccc1N=Cc1c(O)ccc2ccccc12 | 2 | 4 | 5 | 27 | 101*
O=S(=O)(N1CCCCC1)N1CCN(CC(O)COc2ccc3cc(Br)ccc3c2)CC1 (stereo unspecified) | -3 | -4 | 5 | 4 | 3
Cc1cc2c(s1)c1cnn(Cc3cc(F)c(F)cc3F)c(=O)c1n2C | -7 | -3 | -23 | -1 | 2
CC(=O)c1cc(-c2ccc(F)cc2)n(CCC(=O)NCc2ccccc2C)c1C | -4 | -1 | 3 | 0 | 0
O/C(=C\c1ccc2ccccc2n1)c1ccncc1 | -3 | -2 | 6 | 17 | 45*
CCOC(=O)c1c(C)sc(-c2c(-c3ccc4c(c3)OCCO4)[nH]c3c2c(=O)n(C)c(=O)n3C)c1O | -1 | 5 | -14 | -1 | -2
CSc1ccc(CN2CCCC(N3CCN(c4ccccc4)CC3)C2)cc1 (stereo unspecified) | -2 | 0 | 13 | -1 | 1
CCOc1ncccc1C(=O)NNC(=O)c1cccc(S(=O)(=O)Nc2ccc(OC)cc2)c1 | -14 | -5 | -46* | 0 | 3
O=C1NC(=O)/C(=C/c2ccc(-c3cc(C(=O)O)ccc3Cl)o2)S1 | 0 | -14 | -45* | 0 | 0
